In PubChem BioAssay (NCATS):
Records with an inconclusive call do not appear. Activity calls are given as the source filed them. Calls follow the shape of the dose curve; as a rule, active = well fitted cell-killing curve with a large enough effect; inconclusive = small, poorly fitted or top-dose-only effect, or effect the other way; inactive = no such curve, though single readings can be large or run the other way.

assay: Quantitative High-Throughput drug screen in 47 multiple myeloma cell lines against the NCATS MIPE library collection: MM1R_ATCC cell viability assay (AID 1918981); conditions: MM1R multiple myeloma cells, CellTiter-Glo viability, 48 h; series mostly up to 45.8 µM; also: nearly all actives have a fitted effect of over 35% in size
Source text: PI: Beverly A. Mock Ph.D.
Laboratory of Cancer Biology and Genetics,
Center for Cancer Research, National Cancer Institute,
National Institute of Health, Bethesda, Maryland
Drug resistance and disease progression are common in multiple myeloma (MM) patients, underscoring the need for new therapeutic combinations. […] We hypothesized that effective combinations would reduce MYC expression and enhance p16 activity. […] These preclinical data identify potentially useful drug combinations for evaluation in drug-resistant MM and reveal potential mechanisms of combined drug sensitivity.
Described herein is the primary MIPE qHTS used to cherrypick compounds. Validated compounds were then further tested for potential synergistic activiy.
[1] Peat TJ, Gaikwad SM, Dubois W, Gyabaah-Kessie N, Zhang S, Gorjifard S, Phyo Z, Andres M, Hughitt VK, Simpson RM, Miller MA, Girvin AT, Taylor A, Williams D, D'Antonio N, Zhang Y, Rajagopalan A, Flietner E, Wilson K, Zhang X, Shinn P, Klumpp-Thomas C, McKnight C, Itkin Z, Chen L, Kazandijian D, Zhang J, Michalowski AM, Simmons JK, Keats J, Thomas CJ, Mock BA. Drug combinations identified by high-throughput screening promote cell cycle transition and upregulate Smad pathways in myeloma. Cancer Lett. 2023 Aug 1;568:216284. doi: 10.1016/j.canlet.2023.216284. Epub 2023 Jun 24. PMID: 37356470; PMCID: PMC10408729.
SEQUENCE No. (e.g., 1, 2, 3, etc.); […] (e.g., Cells, Incubation, Reagent, etc.); VALUE and DESCRIPTION.
1; Cells; 5 uL; white, solid bottom 1536-well Greiner assay plate.
2; Compounds; 23 nL; Kalypsis pin tool (Wako USA) equipped with a 1536-well pin head to transfer to the assay plates.
3; Incubation; 48 hours; 37C incubation.
4; Reagent;5uL; CellTiter Glo (Promega).
5; Detector; 425V; Luminescence; Viewlux PerkinElmer.
NOTES (numbers refer to Sequence numbers above)
1. The cell-based screening methods employed in this study were like those previously published. Briefly, the corresponding myeloma cell lines were screened in 1,536-well plates with 500 cells, 5-uL per well for inhibition of cell viability (assessed by measuring ATP levels with CellTiterGlo).
2. NCATS MIPE 4.0 library of approved and investigational drugs were added using the Kalypsis pin tool. Wells treated with DMSO only for 100% viability and media only for 0% viability were used as controls.
3. The assay plates were covered and incubated for 48 hours in a 37C, 5% CO2 incubator with controlled humidity.
4. After 48 hours, CellTilter-GloTM luminescent substrate mix (Promega) reagent was added to the assay plate and plates we incubated for 5 min at room temperature.
5. Signal was measured as median relative luminescence units on a ViewLux (PerkinElmer) multiplate reader.
[1] Heske CM, Davis MI, Baumgart JT, Wilson K, Gormally MV, Chen L, Zhang X, Ceribelli M, Duveau DY, Guha R, Ferrer M, Arnaldez FI, Ji J, Tran HL, Zhang Y, Mendoza A, Helman LJ, Thomas CJ. Matrix Screen Identifies Synergistic Combination of PARP Inhibitors and Nicotinamide Phosphoribosyltransferase (NAMPT) Inhibitors in Ewing Sarcoma. Clin Cancer Res. 2017 Dec 1;23(23):7301-7311. doi: 10.1158/1078-0432.CCR-17-1121. Epub 2017 Sep 12. PMID: 28899971; PMCID: PMC6636827.
Potency is read from the fitted curve at half-maximal effect.

Structure (SMILES) | Potency
CCCCCOC(=O)Nc1nc(=O)n([C@@H]2O[C@H](C)[C@@H](O)C2O)cc1F (stereo not given in full) | inactive
Cn1cc(-c2ccc3nnc(Sc4ccc5ncccc5c4)n3n2)cn1 | 23.5 µM (active)
O=C(CC12CC3CC(CC(C3)C1)C2)Nc1cccc2nc(NCCNCCO)ccc12 | 20.9 µM (active)
O=C(O)c1nc(=O)[nH]c(=O)[nH]1 | inactive
c1ccc(-c2oc3ncnc(NC[C@@H]4CCCO4)c3c2-c2ccccc2)cc1 | 23.5 µM (active)
CC(C)N(CCCNC(=O)Nc1ccc(C(C)(C)C)cc1)C[C@H]1O[C@@H](n2cc(Br)c3c(N)ncnc32)[C@H](O)[C@H]1O | 20.9 µM (active)
Nc1ccn([C@@H]2O[C@H](CO)[C@@H](O)[C@H]2O)c(=O)n1 | 0.0526 µM (active)
CN[C@H]1[C@@H](O[C@@H]2[C@H](O[C@@H]3[C@@H](O)[C@@H](O)[C@@H](N=C(N)N)[C@@H](O)[C@@H]3N=C(N)N)O[C@H](C)[C@@]2(O)C=O)O[C@@H](CO)[C@@H](O)[C@H]1O | inactive
CC(C)(C)c1nc(-c2cccc(NS(=O)(=O)c3c(F)cccc3F)c2F)c(-c2ccnc(N)n2)s1 | 18.7 µM (active)
CN(C)CC[C@H](CSc1ccccc1)Nc1ccc(S(=O)(=O)NC(=O)c2ccc(N3CCN(Cc4ccccc4-c4ccc(Cl)cc4)CC3)cc2)cc1[N+](=O)[O-] | 0.833 µM (active)
COC1CCC(C(=O)c2ccc3nc4c(cc3c2)CCCO4)CC1 (stereo not given) | 18.7 µM (active)
CSc1cccc(Nc2ncc3cc(-c4c(Cl)cccc4Cl)c(=O)n(C)c3n2)c1 | 2.35 µM (active)
C[C@H]1COC2=C1C(=O)C(=O)c1c2ccc2c1CCCC2(C)C | 20.9 µM (active)
CN1CCC(COc2cnc(-c3cccc(Cn4nc(-c5cccc(C#N)c5)ccc4=O)c3)nc2)CC1 | 18.7 µM (active)
CON(C)C(=O)N1N=C(c2cc(F)ccc2F)S[C@]1(CCCN)c1ccccc1 | inactive
Cc1nc(NC(=O)N2CCC[C@@H]2C(N)=O)sc1-c1csc(C(C)(C)C)n1 | 5.9 µM (active)
O=C(O)C1=CO[C@@H](O[C@@H]2O[C@H](CO)[C@H](O)[C@H](O)[C@H]2O)[C@@H]2C(CO)=CC[C@H]12 | inactive
CN1CC(=O)N2C(Cc3c([nH]c4ccccc34)[C@H]2c2ccc3c(c2)OCO3)C1=O (stereo not given in full) | inactive
CCCCCCOC(=O)N=C(N)c1ccc(NCc2nc3cc(C(=O)N(CCC(=O)OCC)c4ccccn4)ccc3n2C)cc1 | 20.9 µM (active)
O=C(Nc1cccc(C(F)(F)F)c1)Nc1cc(S(=O)(=O)NC2CC2)ccc1-c1ccsc1 | 20.9 µM (active)

Structure (SMILES) | Potency
COc1ccc(Cn2ccc3ccc(C(=O)NO)cc32)cc1 | inactive
OC[C@H]1O[C@@H](OCCc2ccc(O)cc2)[C@H](O)[C@@H](O)[C@H]1O | inactive
Cc1cc2c(cc1C1(c3ccc(C(=O)O)cn3)CC1)C(C)(C)CCC2(C)C | 6.62 µM (active)
CCN(CC)CCCCNc1nc2cc(Cl)c(Cl)cc2nc1-c1ccc(-c2cccs2)s1 | 9.35 µM (active)
O=C(O)C1=CC(O)C(O)[C@H](O)C1 (stereo not given in full) | inactive
CN[C@@H]1CN(c2ccc3c(=O)c(C(=O)O)cn(-c4nccs4)c3n2)C[C@@H]1OC | 0.407 µM (active)
O=C1Nc2ccc(I)cc2C1=Cc1cc(Br)c(O)c(Br)c1 | inactive
CN(C)CCCNC(=O)c1ccc(-c2cc(O)c3ncccc3c2)cc1 | 20.9 µM (active)
Nc1ncnc2c1ncn2[C@@H]1O[C@H](CO)[C@@H](O)[C@@H]1O | 20.9 µM (active)
CC1(C)C(N(O)C(=O)Nc2ccc(Cl)cc2)N(c2ccc(Cl)cc2)C(=O)N1CC(=O)NN=CC=Cc1ccc([N+](=O)[O-])o1 (stereo not given) | 5.26 µM (active)
OC1CCC(Nc2ncc3nc(Nc4c(F)cc(F)cc4F)n([C@@H]4CCOC4)c3n2)CC1 (stereo not given in full) | 10.5 µM (active)
N[C@@H](CC(=O)N1CCn2c(nnc2C(F)(F)F)C1)Cc1cc(F)c(F)cc1F | inactive
CC1=C[C@@H]2[C@@H]([C@@H](O)C[C@@]3(C)[C@H]2C[C@@H](C)[C@]3(O)C(=O)CO)[C@@]2(C)Cc3cnn(-c4ccccc4)c3C=C12 | 20.9 µM (active)
CC1(COc2ccc3c(c2)ncn3-c2ccc3cccc(N4CCC(N)CC4)c3n2)COC1 | 0.526 µM (active)
CC[C@]1(O)C[C@H]2CN(CCC3=c4ccccc4=N[C]3[C@@](C(=O)OC)(c3cc4c(cc3OC)N(C)[C@H]3[C@@](O)(C(N)=O)[C@H](O)[C@]5(CC)C=CCN6CC[C@]43[C@@H]65)C2)C1 | 0.0662 µM (active)
COc1cc(C=CC(=O)O)ccc1O | inactive
CN(C)c1ccc(-c2nc3ncc(Cl)c(N4CCN(CC(=O)Nc5nccs5)CC4)c3[nH]2)cc1 | 3.72 µM (active)
C[C@@H]1[C@H](O)[C@@H](C)C=CC=CC=CC=CC=CC=CC=C[C@H](O[C@@H]2O[C@H](C)[C@H](O)[C@H](N)[C@@H]2O)C[C@@H]2O[C@](O)(C[C@@H](O)C[C@@H](O)[C@H](O)CC[C@@H](O)C[C@@H](O)CC(=O)O[C@H]1C)C[C@H](O)[C@@H]2C(=O)O | 16.6 µM (active)
C[C@@H](NC(=O)c1ncnc(N)c1Cl)c1ncc(C(=O)Nc2cc(C(F)(F)F)c(Cl)cn2)s1 | 18.7 µM (active)
O[C@@H](COc1cccc2ncccc12)CN1CCN(C2c3ccccc3[C@@H]3[C@H](c4ccccc42)C3(F)F)CC1 (stereo not given in full) | 18.7 µM (active)
